Assay [1] can be described thus: NCI Yeast Anticancer Drug Screen. Data for the rad50 strain (AID 155).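 Further: 0% = growth of vehicle-only cultures of the same strain.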 The note with it: S. cerevisiae rad50 strain growth inhibition; at 50.0 µM; active compounds read high. The procedure, abridged: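 Readout: growth inhibition relative to vehicle-treated cultures. Compound exposure was carried out in a genetically defined yeast strain deficient in DNA damage repair.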

Assay [2] in a line: NCI Yeast Anticancer Drug Screen. Data for the mec2-1 strain (AID 157). The settings on record: S. cerevisiae mec2-1 strain, at 50.0 µM, active compounds read high. In a few lines:
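mec2-1 yeast strain, carrying an alteration in DNA damage repair or cell cycle control, was exposed to compounds; growth inhibition was measured relative to vehicle-treated controls.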

Assay [3] can be described thus: NCI Yeast Anticancer Drug Screen. Data for the sgs1 mgt1 strain (AID 161).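 Further: 0% = growth of cultures given vehicle only.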 The settings on record: S. cerevisiae sgs1 mgt1 strain, at 50.0 µM, active compounds read high. The procedure, abridged:
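Compounds are added to genetically altered yeast, and growth is compared with cultures given vehicle alone to give percent inhibition.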

The nature of assay [4]: NCI Yeast Anticancer Drug Screen. Data for the cln2 rad14 strain (AID 165).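 Further: 0% = growth equal to vehicle treated cultures.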 The note with it: S. cerevisiae cln2 rad14 strain, at 50.0 µM, active compounds read high. The procedure, abridged: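 Yeast carrying cln2 and rad14 alterations (cell cycle control and DNA damage repair) were exposed to compounds. Growth inhibition was measured against vehicle-treated controls.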
Assay [5] can be described thus: NCI Yeast Anticancer Drug Screen. Data for the bub3 strain (AID 167). The settings on record: S. cerevisiae bub3 mutant strain, at 50.0 µM, active compounds read high. In a few lines:
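Readout: yeast growth inhibition, expressed relative to vehicle-only wells. The test organism is a mutant strain from a panel with lesions in DNA repair or checkpoint genes.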

Assay [6] can be described thus: NCI Yeast Anticancer Drug Screen. Data for the mlh1 rad18 strain (AID 175). The settings on record: S. cerevisiae mlh1 rad18 strain growth inhibition; at 50.0 µM; active compounds read high. In a few lines: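 Growth inhibition of the yeast strain was measured after compound exposure and expressed relative to vehicle-treated controls. The strain carries defined defects in DNA damage repair.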

This is part of a sample that, as a whole, favours compounds with a hit. Of some 79,000 tested, about 15% had one in any assay. A number with no mark means an inactive call. Activity calls are given as the source filed them. No stated cut-off is given here; in the data, active means growth inhibition above about 70%; inactive means the rest. Where a SMILES comes first, the peptide text is derived from it. The star is where a group is joined. Trt = c1ccc(C(c2ccccc2)(c2ccccc2)*)cc1; Cbz = O=C(OCc1ccccc1)*; Bz = O=C(c1ccccc1)*

Turning to `CC(=O)NC(C(=O)NC(CSCc1ccccc1)C(=O)O)=C(C)C` (centres undefined), the growth inhibition in assay [1] was -2.05%; in assay [2], -13.5%; in assay [3], 8.9%; in assay [4] it was 3.1%; in assay [5], -36.4%; in assay [6], -11.3%.

As for `O=C(O)CC(SSCc1ccccc1)C(=O)O` (centres undefined), the growth inhibition in assay [1] was 5.1%; in assay [2] it was 16.6%; in assay [3], -4.15%; in assay [4], -12.2%; in assay [5], 12.7%; in assay [6], 20.8%.

As to `CC(=O)OC1CCC(C(C)C)CC1` (centres undefined), the growth inhibition in assay [1] is 4.35%; in assay [2], -2.95%; in assay [3], -0.25%; in assay [4], -28.2%; in assay [5], 1.15%; in assay [6] it was -13.1%.

Turning to `CCC1=CC(C(O)CC(C)C)C(C)(Cc2ccc(CC)cn2)NC1c1ccccc1` (centres undefined), the growth inhibition in assay [1] is 24.9%; in assay [2], 14.8%; in assay [3] it was 40.2%; in assay [4] it was 11.9%; in assay [5], 54.1%; in assay [6], 50.3%.

As for `CC1CS(=O)(=O)O1` (centres undefined), the growth inhibition was -4.45% in assay [1]; -6.75% in assay [2]; -18.6% in assay [3]; 9.5% in assay [4]; 10.3% in assay [5]; 6.8% in assay [6].

With `C[NH-].C[NH-].C[NH-].C[NH-].O=C(O)c1cc(C(=O)O)c(C(=O)O)cc1C(=O)O.[Pt+2].[Pt+2]`, the growth inhibition in assay [1] is -6.25%; in assay [2] it was -2.6%; in assay [3] it was -2.05%; in assay [4], -36%; in assay [5], 0.55%; in assay [6] it was 13.3%.

For the compound `O=S(=O)(Nc1cccc(Cl)c1)c1ccc(F)cc1`, the growth inhibition in assay [1] is -8.45%; in assay [2] it was -11.2%; in assay [3], -13.2%; in assay [4], -5.4%; in assay [5] it was -11.3%; in assay [6], 2.5%.

Turning to `COC(=O)/C(C#N)=C\n1c(=S)[nH]c2ccccc21`, the growth inhibition in assay [1] is -14.2%; in assay [2] it was 2.55%; in assay [3], -16.4%; in assay [4] it was 17.4%; in assay [5], -4.9%; in assay [6] it was -8.35%.

As for `CN(C)N=Nc1ccc(Cl)cc1`, the growth inhibition in assay [1] is -5.15%; in assay [2], 21.9%; in assay [3] it was 16.6%; in assay [4], -56.6%; in assay [5], 35%; in assay [6], 8.3%.

`Oc1cc(CN2CCOCCOCCOCCOCC2)c(O)cc1CN1CCOCCOCCOCCOCC1`: the growth inhibition in assay [1] is 7.85%; in assay [2], -11.8%; in assay [3], 8.9%; in assay [4], -49.1%; in assay [5], -8.3%; in assay [6], -14.1%.

Consider `CC(C)COCC1COC2(OCC(C)(C)C2OC(=O)Nc2ccccc2)O1` (centres undefined), for which the growth inhibition in assay [1] was 5.55%; in assay [2] it was -0.6%; in assay [3], -12.4%; in assay [4], -5.6%; in assay [5], 5.95%; in assay [6] it was 17.6%.

With `Nc1cc(=O)[nH]c(N2CCN(c3ccccc3)CC2)n1`, the growth inhibition is 1.15% in assay [1]; -4.9% in assay [2]; -14.3% in assay [3]; 6.15% in assay [4]; 6.15% in assay [5]; 12.4% in assay [6].

For `COc1ccc2oc(=N)c(C(N)=S)cc2c1`, the growth inhibition is 28% in assay [1]; 24.2% in assay [2]; -3.45% in assay [3]; 16.8% in assay [4]; 7.9% in assay [5]; -2.95% in assay [6].

For `Cc1cc(C)c2c(=O)cc(-c3cccc(Cl)c3)[nH]c2n1`, the growth inhibition was 15.6% in assay [1]; -12.4% in assay [2]; -25% in assay [3]; -23.8% in assay [4]; -50.7% in assay [5]; -65.7% in assay [6].

Regarding `O=C1C2CC3C(C2)C13`, the growth inhibition in assay [1] was -1.55%; in assay [2] it was -6.9%; in assay [3], -8.05%; in assay [4], -5.9%; in assay [5], -10.2%; in assay [6] it was 11.5%.

On to `O=C(NCC1(c2ccc3c(c2)OCO3)OCCO1)c1ccccc1[N+](=O)[O-]`, for which the growth inhibition in assay [1] was 20%; in assay [2] it was -4.1%; in assay [3], -2.1%; in assay [4] it was -42.6%; in assay [5], -5.75%; in assay [6] it was 2.6%.

Turning to `O=C1c2cccc3c(Br)ccc(c23)C(=O)N1CCCN1CCOCC1`, the growth inhibition in assay [1] was 63.5%; in assay [2], 77.7% (active); in assay [3], 80.2% (active); in assay [4] it was 86.7% (active); in assay [5], 92.5% (active); in assay [6], 60.2%.

For `COC(=O)C(CSC(=O)c1ccccc1)NC(=O)CNC(=O)CNC(=O)C(CCCCNC(=O)OCc1ccccc1)NC(=O)CNC(=O)C(CSC(c1ccccc1)(c1ccccc1)c1ccccc1)NC(=O)OCc1ccccc1` (centres undefined) (Cbz-C(Trt)GK(Cbz)GGC(Bz)-OMe; configuration not given here), the growth inhibition in assay [1] was -4.85%; in assay [2], 22.9%; in assay [3] it was 25.8%; in assay [4] it was -6%; in assay [5], -53.1%; in assay [6] it was 32.1%.

With `OC1C(OCc2ccccc2)OC(COCc2ccccc2)C(OC2OC(COCc3ccccc3)C(OCc3ccccc3)C(OCc3ccccc3)C2OCc2ccccc2)C1OCc1ccccc1` (centres undefined), the growth inhibition in assay [1] was -2.1%; in assay [2], -9.85%; in assay [3], -13.8%; in assay [4], -8.65%; in assay [5] it was -3.3%; in assay [6] it was -3.6%.
